From PubChem
HSP90 inh = HSP90 inhibitors, primary screen, cell lysate, luminescence; Rabbit reticulocyte lysate, luciferase refolding luminescence, 3 h; 290,000 tested, 0.91% active; AID 1789, 2009; Heat shock protein HSP 90 (rabbit reticulocyte lysate; luciferase refolding); inhibition, % at 5.6 µM;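 active means inhibition above the screen-wide mean plus 3 SD, computed separately per campaign, cut at about 16% in these data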;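 further: 0% = DMSO wells and 100% = 60 µM geldanamycin wells; inhibitors lower the luminescence because luciferase stays unfolded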
Platelet DG rel = inhibitors of platelet dense granule secretion, primary screen, cell-based, MLPCN, human platelets. human platelet-rich plasma, SFLLRN dense granule ATP release, luminescence. 300,000 tested, 0.22% active. inhibition, %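 (compounds screened at 7.5 µM in platelet-rich plasma)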;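 active means mean replicate score, as percent of positive control, at or above 50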
HSF1 inh = HSF1 inhibitors in luciferase reporter cells, primary screen, cell-based, NIH3T3, luminescence; activity change, negative = inhibition, % at 7.5 µM (by protocol); AID 2098, 2009; 300,000 tested, 0.77% active; NIH3T3-HGL HSE-luciferase, MG132-induced, luminescence 8 h; stronger effect = lower value;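 active means more than half of replicate wells show activity change below -50%, luminescence cut by over half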;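 further: luciferase reports HSF-1 transcriptional activity via heat shock element; 0% = median of DMSO wells and -100% = zero luminescence signal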
MPTP block = mitochondrial permeability transition pore inhibitors, primary screen, biochemical, isolated mouse mitochondria, absorbance; Ca2+ swelling absorbance, 30 min; inhibition, % at 10 µM; 360,000 tested, 1.4% active; AID 602449, 2012;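 active means inhibition of 50% or more, scaled per plate between neutral and stimulator controls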;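 further: 0% = DMSO wells given calcium and 100% = 1 mM EGTA wells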
HSF1 activator = HSF-1 activators, primary screen, NIH3T3-HGL cells, MG132 stress, luminescence, single point; 300,000 tested, 1.7% active; AID 504408, 2011; activation, % at 9 µM; NIH3T3-HGL HSF-1 luciferase reporter, 8 h; 100% = twice DMSO control signal;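 active means mean replicate activation of at least 50% with a set share of replicates each reaching 50%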;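 further: 0% = median of the neutral control wells and 100% = twice that signal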
dFosB act = activators of delta FosB homodimer, primary screen, biochemical, fluorescence polarization, TAMRA-CDK5 oligo, single point. Protein FosB (Mus musculus), P13346. purified delta FosB; percent of positive-control signal above neutral wells. activation, % at 25 µM. 340,000 tested, 0.99% active. AID 493131, 2011;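 active means mean activation above about 17%, with every replicate also reaching it, limit read from the data, passing the limit was not always enough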
Target sequence (P13346 whole entry, looked up): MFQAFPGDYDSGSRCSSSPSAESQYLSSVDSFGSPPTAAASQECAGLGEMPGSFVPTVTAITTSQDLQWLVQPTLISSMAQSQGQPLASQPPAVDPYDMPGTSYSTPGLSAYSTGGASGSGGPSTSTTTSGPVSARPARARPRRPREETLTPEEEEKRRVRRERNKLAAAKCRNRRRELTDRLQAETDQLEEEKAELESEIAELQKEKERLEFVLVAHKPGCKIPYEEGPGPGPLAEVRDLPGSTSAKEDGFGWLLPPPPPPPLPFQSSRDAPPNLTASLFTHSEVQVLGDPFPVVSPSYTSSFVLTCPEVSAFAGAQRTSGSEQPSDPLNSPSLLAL
An asterisk follows results filed as active; · = no result shown. An excerpt weighted towards active compounds, which were near 4.9% of everything screened.

SMILES	HSP90 inh	Platelet DG rel	HSF1 inh	MPTP block	HSF1 activator	dFosB act
Cc1ccc(C(=O)NC(=C(Cl)Cl)S(=O)(=O)c2ccc(C)cc2)cc1	-2.1	4.0	20.5	-2.1	27.9	0.0
CC(C)Oc1ccc(N2C(=O)c3ccccc3C2=O)cc1	3.0	-4.1	8.1	-0.6	58.0*	6.6
COC(=O)c1cccc(NC(=O)CN2CCN(Cc3ccccc3)CC2)c1	-2.6	-1.2	-62.0*	-0.9	-70.3	-4.2
Fc1ccc(-c2nc3nc4ccccc4nc3n2Cc2ccco2)cc1	16.8*	0.6	23.0	-2.5	35.7	0.6
Cn1nc(C(=O)NCC(=O)Nc2ccc(F)c(F)c2)ccc1=O	·	·	·	0.6	·	·
COc1ccc(C2=NOC(C(=O)N3CCCCCC3)C2)cc1OC (stereo not given)	-0.2	-3.8	-77.9*	0.2	-83.0	1.8
COc1ccc(CN(C)C[C@H]2OCCCC[C@@H](C)Oc3ccc(NS(C)(=O)=O)cc3C(=O)N([C@H](C)CO)C[C@@H]2C)cc1	·	·	·	-1.2	·	·
NNC(=O)c1cc(-c2cccs2)nc2ccccc12	8.7	-4.0	2.2	-0.7	22.5	-12.2
CCC(C)NC(=O)CN(c1cc(Cl)cc(Cl)c1)S(C)(=O)=O (stereo not given)	-2.6	-4.7	3.3	0.7	-11.8	-8.6
O=C(Nc1cccnc1)Nc1ccccc1Cl	-1.6	-6.4	-4.6	1.4	14.3	-0.3
O=C(CCCn1c(=O)oc2ccccc21)Nc1ccccc1	·	·	·	-2.7	·	1.4
CC(=O)Nc1ccc(NC(=O)Nc2ccccc2)cc1	-1.3	13.7	5.1	0.2	7.5	3.7
COC(=O)c1cc2ccc(OC)c(OC)c2c(=O)s1	-0.9	4.0	11.0	2.0	11.0	-1.0
O=C(CSCc1ccc(F)cc1)Nc1ccccc1	0.2	-0.8	4.6	-0.9	-3.6	1.8
O=C(Nc1ccc2oc(-c3ccccc3)nc2c1)c1ccco1	0.1	-51.4	34.7	0.8	86.0*	-26.3
CCOC(=O)C1CCCN(C(=O)c2cc(F)cc(F)c2)CC1 (stereo not given)	·	·	·	0.6	·	·
O=C(Nc1ccc2oc(=O)ccc2c1)c1ccc2ccccc2c1	0.2	1.3	17.2	-0.3	59.9*	-6.9
Nc1nnn(-c2ccccc2)c1-c1ccccc1	·	1.5	2.1	1.1	4.2	1.8
COCCNC(=O)c1cc(-c2ccc(-c3ccccc3)cc2)nc2ccccc12	-2.8	4.7	35.4	-0.3	64.5*	0.8
CCOC(=O)Cn1c(=NC(=O)CSC(C)=O)sc2ccccc21	-3.0	87.1*	-3.3	1.4	2.9	-10.0
O=C(Nc1ccc2oc(=O)ccc2c1)c1ccco1	-0.6	2.8	9.7	0.9	20.1	-11.5
Cc1ccc(S(=O)(=O)c2c(C)cc(C)nc2N2CCCCC2)cc1	1.7	8.6	23.3	1.7	58.1*	-13.9
CCn1cc(SCC(=O)Nc2cc(C)on2)c2ccccc21	2.0	-0.6	-58.9*	0.2	-65.0	-3.5
Cc1cccc(NC(=S)NCC23C=CC(O2)C2C(=O)N(c4ccc(Cl)cc4)C(=O)C23)c1 (stereo not given)	-3.5	2.8	68.5	7.3	98.0*	0.1
O=C(CNC(=O)C12CC3CC(CC(C3)C1)C2)NC1=NCCS1	-0.5	-4.5	-11.8	-1.9	-13.6	-0.5
SMILES	HSP90 inh	Platelet DG rel	HSF1 inh	MPTP block	HSF1 activator	dFosB act
CC(=O)Nc1cnc(-c2ccc3c(c2)OCO3)cn1	·	·	·	-0.9	·	·
CN1CCN(S(=O)(=O)c2cccc(C(=O)NCCC3=CCCCC3)c2)CC1	·	-1.0	-75.7*	-0.4	-82.2	-1.8
O=C(Nc1cccc(F)c1)C1CCN(C(=O)Cc2ccccc2)CC1	6.3	50.6*	-2.6	-16.0	3.6	-1.3
CCOc1ccc(C(=O)NCC(=O)NCC(c2ccco2)N2CCCCC2)cc1 (stereo not given)	·	·	·	-0.4	·	8.0
Cc1c(Cl)c(C(=O)NC2CCCC2)nn1C	-1.6	-5.7	16.9	0.1	60.7*	10.2
COc1ccccc1-n1cnnc1SCC(=O)c1cc(C)n(Cc2cccs2)c1C	0.3	-4.2	1.1	7.3	24.5	-12.2
Cc1cc(C(=O)NNC(=O)c2ccc(NC(=O)CC#N)cc2)c(C)o1	·	·	·	0.2	·	-8.7
C/C(=C\C(=O)Nc1cscc1C)C(=O)O	-1.6	3.7	29.6	3.3	74.4*	0.4
Nn1c(-c2cccs2)nc2sc3c(c2c1=O)CCCC3	-1.0	-7.6	44.2	1.7	70.3*	-2.4
CCCCN(C(=O)c1ccc([N+](=O)[O-])s1)c1c(N)n(CCCC)c(=O)[nH]c1=O	·	-9.7	-61.9*	0.0	-70.4	-3.7
C/C(=N\N=C(/N)c1nonc1N)c1ccc2c(c1)OCO2	4.8	1.1	53.1	2.8	100.8*	0.6
C[C@]12CC[C@@H]3c4cc(O)c(O)cc4CC[C@H]3[C@@H]1CC[C@@H]2O	-2.6	-2.7	55.1	1.9	85.4*	-3.4
CC(C)(C)OC(=O)N[C@@H](Cc1ccccc1)c1nnc(SCC(N)=O)o1	-1.9	4.6	4.9	1.6	4.9	-7.3
CC1(C(=O)NS(=O)(=O)C2CC2)CCCN(C(=O)/C=C/c2ccccc2)C1 (stereo not given)	·	·	·	-1.1	·	·
Cc1ccc(C(=O)N2CCCC(Nc3ccc(F)cc3)C2)cc1C (stereo not given)	-2.5	-20.3	-70.6*	-0.4	-75.9	-6.0
Cc1ccc(C(=O)OCn2ncc(Cl)c(Cl)c2=O)cc1	-0.6	-5.7	-93.6*	0.0	-94.7	-0.5
Cc1ccc(-n2ncc3c2CCCC3NC(=O)c2ccoc2)cc1C (stereo not given)	-1.5	-1.7	-5.6	1.1	4.2	-9.8
COc1ccc(C(=O)Cc2cc3ccccc3oc2=O)cc1	0.1	1.8	47.8	0.3	56.2*	3.3
NS(=O)(=O)c1ccc(CNC(=O)c2ccc(S(=O)(=O)NCc3ccco3)cc2)cc1	·	·	·	-0.1	·	7.9
O=C(NCCC1=CCCCC1)c1ccc(Cl)cc1	7.6	-10.4	37.2	·	59.0*	·
N/C(=N\N=C\c1ccc(O)c(O)c1)c1nonc1N	2.7	104.8*	21.5	13.9	33.2	3.4
COc1ccccc1NC(=O)Nc1nnc(CC(=O)Nc2ccccc2C)s1	2.6	-2.1	-4.6	-1.2	-7.4	26.5*
COc1cc2c(cc1OC)C(C)N(C(=O)c1ccc(Br)o1)CC2 (stereo not given)	-5.1	4.1	0.4	1.5	12.5	8.8
Cc1ccc2[nH]cc(CCNC(=O)CN3C(=O)c4ccccc4C3=O)c2c1	-2.1	0.1	24.0	-0.4	73.3*	-5.1
